Measurements from PubChem BioAssay AID1159580 (chemical genetic matrix, 2015).
Screen size: about 5,500 compounds; about 2,000 (36%) were called active. Not shown: some 18% with an inconclusive outcome. Cut-off read from the data, not from the text of the source: active = normalized growth mostly below about 0.91 (no sharp cut-off); inconclusive = no clear call, values can overlap the other calls; inactive = mostly above about 0.92. The list shows a part of the results.

Experiment: chemical genetic growth profiling, strain panel (AID 1159580);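 note: tested at 20 µM; growth read once vehicle control cultures reached saturation at 30 °C; 1 = growth at the plate median or of vehicle wells; lower values mean less growth of the strain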
Details: growth OD

Measured: normalized growth

O=C1CN(/N=C\c2ccc([N+](=O)[O-])o2)C(=O)N1
active: S. cerevisiae deletion strains, locus YMR058W, strain fet3, stronger effect = lower value 0.898 | S. cerevisiae deletion strains, locus YNL250W, strain rad50, stronger effect = lower value 0.877
inactive: S. cerevisiae deletion strains, locus YJR075W, strain HOC1, stronger effect = lower value 0.986 | S. cerevisiae deletion strains, locus YKL009W, strain mrt4, stronger effect = lower value 0.967 | S. cerevisiae deletion strains, locus YKL068W, stronger effect = lower value 1 | S. cerevisiae deletion strains, locus YKL085W, strain MDH1 (second series), stronger effect = lower value 0.991 | S. cerevisiae deletion strains, locus YKL085W, strain MDH1, stronger effect = lower value 0.991 | S. cerevisiae deletion strains, locus YKL160W, strain elf1, stronger effect = lower value 0.985 | S. cerevisiae deletion strains, locus YKL190W, strain CNB1, stronger effect = lower value 0.996 | S. cerevisiae deletion strains, locus YKR001C, strain vps1, stronger effect = lower value 0.965 | S. cerevisiae deletion strains, locus YKR026C, strain gcn3, stronger effect = lower value 0.979 | S. cerevisiae deletion strains, locus YKR091W, strain srl3, stronger effect = lower value 0.979 | S. cerevisiae deletion strains, locus YLL001W, strain dnm1, stronger effect = lower value 1 | S. cerevisiae deletion strains, locus YLL026W, stronger effect = lower value 0.992 | S. cerevisiae deletion strains, locus YLL041C, strain sdh2, stronger effect = lower value 0.978 | S. cerevisiae deletion strains, locus YLR027C, strain aat2, stronger effect = lower value 0.975 | S. cerevisiae deletion strains, locus YLR039C, strain RIC1, stronger effect = lower value 0.983 | S. cerevisiae deletion strains, locus YLR058C, strain SHM2, stronger effect = lower value 1.01 | S. cerevisiae deletion strains, locus YLR102C, strain apc9, stronger effect = lower value 0.993 | S. cerevisiae deletion strains, locus YLR113W, strain HOG1, stronger effect = lower value 0.968 | S. cerevisiae deletion strains, locus YLR221C, strain rsa3, stronger effect = lower value 0.976 | S. cerevisiae deletion strains, locus YLR258W, strain gsy2, stronger effect = lower value 0.975 | S. cerevisiae deletion strains, locus YLR262C, strain YPT6 (second series), stronger effect = lower value 0.976 | S. cerevisiae deletion strains, locus YLR262C, strain YPT6, stronger effect = lower value 1.04 | S. cerevisiae deletion strains, locus YLR268W, strain sec22, stronger effect = lower value 0.996 | S. cerevisiae deletion strains, locus YLR320W, strain mms22, stronger effect = lower value 0.935 | S. cerevisiae deletion strains, locus YLR330W, strain CHS5, stronger effect = lower value 1 | S. cerevisiae deletion strains, locus YLR342W, strain FKS1 (second series), stronger effect = lower value 0.983 | S. cerevisiae deletion strains, locus YLR342W, strain FKS1, stronger effect = lower value 0.979 | S. cerevisiae deletion strains, locus YLR357W, strain rsc2, stronger effect = lower value 0.954 | S. cerevisiae deletion strains, locus YLR370C, strain arc18, stronger effect = lower value 0.985 | S. cerevisiae deletion strains, locus YLR371W, strain rom2, stronger effect = lower value 1.01 | S. cerevisiae deletion strains, locus YLR384C, strain iki3, stronger effect = lower value 0.986 | S. cerevisiae deletion strains, locus YLR418C, strain cdc73, stronger effect = lower value 0.885 | S. cerevisiae deletion strains, locus YML016C, strain PPZ1, stronger effect = lower value 0.998 | S. cerevisiae deletion strains, locus YML032C, strain rad52, stronger effect = lower value 0.929 | S. cerevisiae deletion strains, locus YML120C, strain ndi1, stronger effect = lower value 0.982 | S. cerevisiae deletion strains, locus YML124C, strain tub3, stronger effect = lower value 0.991 | S. cerevisiae deletion strains, locus YMR078C, strain ctf18, stronger effect = lower value 0.989 | S. cerevisiae deletion strains, locus YMR125W, strain sto1, stronger effect = lower value 0.943 | S. cerevisiae deletion strains, locus YMR129W, stronger effect = lower value 0.965 | S. cerevisiae deletion strains, locus YMR205C, strain PFK2, stronger effect = lower value 0.993 | S. cerevisiae deletion strains, locus YMR223W, strain ubp8, stronger effect = lower value 0.949 | S. cerevisiae deletion strains, locus YMR231W, strain pep5, stronger effect = lower value 0.985 | S. cerevisiae deletion strains, locus YMR263W, strain SAP30, stronger effect = lower value 0.977 | S. cerevisiae deletion strains, locus YMR307W, strain GAS1, stronger effect = lower value 0.973 | S. cerevisiae deletion strains, locus YNL067W, strain RPL9B, stronger effect = lower value 0.982 | S. cerevisiae deletion strains, locus YNL071W, strain lat1, stronger effect = lower value 0.959 | S. cerevisiae deletion strains, locus YNL128W, strain TEP1, stronger effect = lower value 0.974 | S. cerevisiae deletion strains, locus YNL153C, strain GIM3, stronger effect = lower value 0.966 | S. cerevisiae deletion strains, locus YNL183C, strain NPR1, stronger effect = lower value 0.879 | S. cerevisiae deletion strains, locus YNL209W, strain ssb2, stronger effect = lower value 0.975 | S. cerevisiae deletion strains, locus YNL233W, strain BNI4, stronger effect = lower value 0.995 | S. cerevisiae deletion strains, locus YNL248C, strain rpa49, stronger effect = lower value 0.923 | S. cerevisiae deletion strains, locus YNL271C, strain bni1, stronger effect = lower value 0.998 | S. cerevisiae deletion strains, locus YNL298W, strain CLA4, stronger effect = lower value 0.991 | S. cerevisiae deletion strains, locus YNL307C, strain MCK1, stronger effect = lower value 0.952 | S. cerevisiae deletion strains, locus YNL322C, strain KRE1 (second series), stronger effect = lower value 0.98 | S. cerevisiae deletion strains, locus YNL322C, strain KRE1, stronger effect = lower value 1.01 | S. cerevisiae deletion strains, locus YNR049C, strain mso1, stronger effect = lower value 0.984 | S. cerevisiae deletion strains, locus YNR052C, strain pop2, stronger effect = lower value 0.998 | S. cerevisiae deletion strains, locus YOL006C, strain TOP1, stronger effect = lower value 1.03 | S. cerevisiae deletion strains, locus YOL012C, strain htz1 0.88 | S. cerevisiae deletion strains, locus YOL147C, strain pex11, stronger effect = lower value 0.999 | S. cerevisiae deletion strains, locus YOR001W, strain rrp6, stronger effect = lower value 0.977 | S. cerevisiae deletion strains, locus YOR061W, strain CKA2, stronger effect = lower value 0.998 | S. cerevisiae deletion strains, locus YOR069W, strain VPS5, stronger effect = lower value 0.999 | S. cerevisiae deletion strains, locus YOR070C, strain gyp1, stronger effect = lower value 0.98 | S. cerevisiae deletion strains, locus YOR080W, strain dia2, stronger effect = lower value 0.983 | S. cerevisiae deletion strains, locus YOR083W, strain WHI5, stronger effect = lower value 1 | S. cerevisiae deletion strains, locus YOR106W, strain vam3, stronger effect = lower value 0.969 | S. cerevisiae deletion strains, locus YOR136W, strain idh2, stronger effect = lower value 0.983 | S. cerevisiae deletion strains, locus YOR144C, strain elg1, stronger effect = lower value 1.02 | S. cerevisiae deletion strains, locus YOR184W, strain ser1, stronger effect = lower value 0.932 | S. cerevisiae deletion strains, locus YOR231W, strain MKK1, stronger effect = lower value 0.889 | S. cerevisiae deletion strains, locus YOR265W, strain rbl2, stronger effect = lower value 0.979 | S. cerevisiae deletion strains, locus YOR270C, strain vph1, stronger effect = lower value 0.874 | S. cerevisiae deletion strains, locus YOR290C, strain snf2, stronger effect = lower value 0.961 | S. cerevisiae deletion strains, locus YOR316C, strain cot1, stronger effect = lower value 0.999 | S. cerevisiae deletion strains, locus YPL051W, strain arl3, stronger effect = lower value 0.979 | S. cerevisiae deletion strains, locus YPL055C, strain LGE1, stronger effect = lower value 0.97 | S. cerevisiae deletion strains, locus YPL078C, strain atp4, stronger effect = lower value 0.956 | S. cerevisiae deletion strains, locus YPL106C, strain sse1, stronger effect = lower value 0.964 | S. cerevisiae deletion strains, locus YPL240C, strain hsp82, stronger effect = lower value 0.974 | S. cerevisiae deletion strains, locus YPL241C, strain CIN2, stronger effect = lower value 0.996 | S. cerevisiae deletion strains, locus YPL256C, strain CLN2, stronger effect = lower value 0.956 | S. cerevisiae deletion strains, locus YPR119W, strain clb2, stronger effect = lower value 1 | S. cerevisiae deletion strains, locus YPR141C, strain kar3, stronger effect = lower value 1.01 | S. cerevisiae deletion strains, locus YPR163C, strain tif3, stronger effect = lower value 1 | S. cerevisiae deletion strains, locus YPR167C, strain met16, stronger effect = lower value 1 | S. cerevisiae deletion strains, strain wtn01, stronger effect = lower value 0.99 | S. cerevisiae strains, strain wild type, stronger effect = lower value 0.997
